Records with an inconclusive call do not appear. The list shows a part of the results. Calls of active or inactive are those of the source. Calls come from the whole dose curve; as a rule, active = well fitted curve in the direction sought with a large enough effect; inconclusive = small, poorly fitted or top-dose-only effect, or another doubt; inactive = no such curve, though single readings can be large; an effect the other way counts as inactive or inconclusive.
Experiments:
[1] = biological target: Rap guanine nucleotide exchange factor 3 (Homo sapiens) (UniProt O95398); test: Confirmatory qHTS for agonist of cAMP-regulated guanine nucleotide exchange factor 3 (EPAC1) (AID 1645881); note: nearly all actives have a fitted effect of over 75% in size; note: potency is the fitted concentration of half-maximal effect;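 for activation: EPAC1 catalysed release of BODIPY-GDP from Rap1B seen as fluorescence loss; 100% = effect of cAMP agonist control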
[2] = biological target: Rap guanine nucleotide exchange factor 4 (Homo sapiens) (UniProt Q8WZA2); test: Confirmatory qHTS for agonist of cAMP-regulated guanine nucleotide exchange factor 4 (EPAC2) (AID 1645884);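 note: nucleotide exchange releases bodipy-GDP from Rap1 and this lowers its fluorescence; nearly all actives have a fitted effect of over 65% in size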; note: potency is the fitted concentration of half-maximal effect; for activation: % is set by controls: 0 for no effect and ±100 for the full control effect
[3] = biological target: Rap guanine nucleotide exchange factor 4 (Homo sapiens) (UniProt Q8WZA2); test: Confirmatory qHTS for antagonist of cAMP-regulated guanine nucleotide exchange factor 4 (EPAC2) (AID 1645885); note: nearly all actives have a fitted effect of over 25% in size; note: potency is the fitted concentration of half-maximal effect; for activity change, negative = inhibition: % is set by controls: 0 for no effect and ±100 for the full control effect
[4] = biological target: Rap guanine nucleotide exchange factor 3 (Homo sapiens) (UniProt O95398); test: Counterscreen qHTS for agonist of cAMP-regulated guanine nucleotide exchange factor 3 (EPAC1) (AID 1645889); note: nearly all actives have a fitted effect of over 40% in size; note: potency is the fitted concentration of half-maximal effect; for activation: % of control where 0% means no effect
Procedure, shortened: (§1)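 Rap1B-BODIPY-GDP 250 nM + GDP 50 uM; cpds 7-pt, final 9.74 nM–152 uM (activator mode) or from 7.32 nM upwards (inhibitor mode); RT; FI 480/540 nm at 5 and 30 min, then ± cAMP, reread.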

[5] = biological target: Tumor susceptibility gene 101 protein (Homo sapiens) (UniProt Q99816); test: qHTS Assay for Iinhibitors of HIV-1 Budding by Blocking the Interaction of PTAP/TSG101: Hit Validation (AID 651600); note: % is set by controls: 0 for no effect and ±100 for the full control effect; nearly all actives have a fitted effect of over 70% in size
Procedure, shortened: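 Compounds are added to the Tsg101 binding domain (10 uM final) in pH 7.5 HEPES buffer. FITC-PTAP peptide follows at 50 nM final. After 20 min at r.t., polarized FITC emission is measured.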

[6] = biological target: Rap guanine nucleotide exchange factor 3 (Homo sapiens) (UniProt O95398); test: Counterscreen qHTS for antagonist of cAMP-regulated guanine nucleotide exchange factor 3 (EPAC1) (AID 1645888);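 note: fluorescence loss as bound BODIPY-GDP is released from Rap1B; % of control where 0% means no effect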
Procedure, shortened: as §1

[7] = biological target: DNA polymerase eta (Homo sapiens) (UniProt Q9Y253); test: qHTS for Inhibitors of Polymerase Eta: Confirmatory Assay for Cherry-picked Compounds (AID 720502); conditions: Pol eta primer extension, TAMRA/BHQ fluorescence, 10 min; note: potency is the fitted concentration of half-maximal effect
Procedure, shortened: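 Human Pol eta at 10 nM was preincubated with compound for 15 min at room temperature. Reaction was started with TAMRA/BHQ-2-labelled primer-template substrate (50 nM final), with fluorescence read at 0 and 10 min (ex 525, em 598 nm).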

Sequence of Rap guanine nucleotide exchange factor 3 (Homo sapiens) (O95398 whole entry, looked up): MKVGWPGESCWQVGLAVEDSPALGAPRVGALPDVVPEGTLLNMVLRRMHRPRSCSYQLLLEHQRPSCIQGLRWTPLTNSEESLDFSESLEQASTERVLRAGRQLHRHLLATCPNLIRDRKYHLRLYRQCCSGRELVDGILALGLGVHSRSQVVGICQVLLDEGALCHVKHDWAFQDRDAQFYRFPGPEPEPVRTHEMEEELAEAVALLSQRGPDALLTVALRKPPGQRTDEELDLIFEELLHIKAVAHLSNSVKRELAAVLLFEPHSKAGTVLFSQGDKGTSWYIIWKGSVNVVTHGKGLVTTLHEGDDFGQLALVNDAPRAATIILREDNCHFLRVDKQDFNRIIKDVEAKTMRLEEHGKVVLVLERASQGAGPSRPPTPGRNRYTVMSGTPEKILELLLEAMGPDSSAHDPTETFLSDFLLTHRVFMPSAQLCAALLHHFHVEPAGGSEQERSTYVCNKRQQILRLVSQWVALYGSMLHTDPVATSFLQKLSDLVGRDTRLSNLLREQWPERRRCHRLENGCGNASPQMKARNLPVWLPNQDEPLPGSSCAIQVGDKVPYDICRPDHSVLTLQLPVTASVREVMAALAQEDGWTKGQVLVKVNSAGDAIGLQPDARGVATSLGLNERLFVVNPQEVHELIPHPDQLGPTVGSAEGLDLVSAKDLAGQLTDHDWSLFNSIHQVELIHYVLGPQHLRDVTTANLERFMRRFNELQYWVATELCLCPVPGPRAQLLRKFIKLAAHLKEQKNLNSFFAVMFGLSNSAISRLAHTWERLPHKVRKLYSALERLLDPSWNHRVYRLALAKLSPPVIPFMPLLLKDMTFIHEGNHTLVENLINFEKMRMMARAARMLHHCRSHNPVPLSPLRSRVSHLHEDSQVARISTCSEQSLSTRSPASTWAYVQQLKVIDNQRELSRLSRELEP
Sequence of Rap guanine nucleotide exchange factor 4 (Homo sapiens) (Q8WZA2 whole entry, looked up): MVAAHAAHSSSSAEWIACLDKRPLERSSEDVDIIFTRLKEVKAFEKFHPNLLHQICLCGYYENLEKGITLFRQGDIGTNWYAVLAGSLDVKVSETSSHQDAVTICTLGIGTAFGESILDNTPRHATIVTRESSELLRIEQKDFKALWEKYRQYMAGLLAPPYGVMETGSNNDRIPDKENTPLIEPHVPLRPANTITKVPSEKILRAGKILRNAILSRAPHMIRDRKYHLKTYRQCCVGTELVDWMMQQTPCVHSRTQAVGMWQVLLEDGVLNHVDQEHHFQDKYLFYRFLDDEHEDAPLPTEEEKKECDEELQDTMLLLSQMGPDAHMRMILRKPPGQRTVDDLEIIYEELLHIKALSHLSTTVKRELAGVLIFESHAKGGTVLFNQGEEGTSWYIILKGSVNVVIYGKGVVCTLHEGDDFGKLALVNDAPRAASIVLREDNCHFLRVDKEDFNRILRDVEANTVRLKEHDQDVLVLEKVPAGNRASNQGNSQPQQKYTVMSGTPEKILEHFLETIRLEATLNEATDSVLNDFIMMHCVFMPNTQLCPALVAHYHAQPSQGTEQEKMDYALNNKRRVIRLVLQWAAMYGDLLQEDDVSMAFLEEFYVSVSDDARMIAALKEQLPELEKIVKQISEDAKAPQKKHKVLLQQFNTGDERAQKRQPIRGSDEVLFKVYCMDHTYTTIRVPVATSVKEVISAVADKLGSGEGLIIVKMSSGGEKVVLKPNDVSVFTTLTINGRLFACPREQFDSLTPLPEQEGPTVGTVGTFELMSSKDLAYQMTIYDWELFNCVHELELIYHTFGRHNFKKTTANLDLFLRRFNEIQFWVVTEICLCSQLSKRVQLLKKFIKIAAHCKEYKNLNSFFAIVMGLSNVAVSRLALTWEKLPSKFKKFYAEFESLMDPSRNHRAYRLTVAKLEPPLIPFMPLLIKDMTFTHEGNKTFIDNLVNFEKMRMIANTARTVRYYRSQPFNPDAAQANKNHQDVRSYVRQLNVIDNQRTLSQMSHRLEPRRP
Sequence of DNA polymerase eta (Homo sapiens) (Q9Y253 whole entry, looked up): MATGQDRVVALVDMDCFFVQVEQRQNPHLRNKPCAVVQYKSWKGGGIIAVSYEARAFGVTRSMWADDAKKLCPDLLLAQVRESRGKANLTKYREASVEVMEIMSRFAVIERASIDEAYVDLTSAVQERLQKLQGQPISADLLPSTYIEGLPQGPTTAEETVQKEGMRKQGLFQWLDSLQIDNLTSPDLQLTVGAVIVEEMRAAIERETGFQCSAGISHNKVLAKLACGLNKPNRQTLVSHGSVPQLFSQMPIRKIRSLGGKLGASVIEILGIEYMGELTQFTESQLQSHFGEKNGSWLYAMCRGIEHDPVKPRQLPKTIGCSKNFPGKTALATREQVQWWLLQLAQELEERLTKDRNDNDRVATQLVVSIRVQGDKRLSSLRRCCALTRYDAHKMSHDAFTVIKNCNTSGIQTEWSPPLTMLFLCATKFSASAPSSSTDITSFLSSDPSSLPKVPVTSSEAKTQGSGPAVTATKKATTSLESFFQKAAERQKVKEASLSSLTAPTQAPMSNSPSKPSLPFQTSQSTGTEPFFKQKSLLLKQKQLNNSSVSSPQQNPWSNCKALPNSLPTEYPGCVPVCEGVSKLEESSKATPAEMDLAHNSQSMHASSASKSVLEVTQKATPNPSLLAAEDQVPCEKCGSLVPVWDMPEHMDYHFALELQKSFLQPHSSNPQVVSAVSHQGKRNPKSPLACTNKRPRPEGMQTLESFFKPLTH
Sequence of Tumor susceptibility gene 101 protein (Homo sapiens) (Q99816 whole entry, looked up, the tested form may be a part): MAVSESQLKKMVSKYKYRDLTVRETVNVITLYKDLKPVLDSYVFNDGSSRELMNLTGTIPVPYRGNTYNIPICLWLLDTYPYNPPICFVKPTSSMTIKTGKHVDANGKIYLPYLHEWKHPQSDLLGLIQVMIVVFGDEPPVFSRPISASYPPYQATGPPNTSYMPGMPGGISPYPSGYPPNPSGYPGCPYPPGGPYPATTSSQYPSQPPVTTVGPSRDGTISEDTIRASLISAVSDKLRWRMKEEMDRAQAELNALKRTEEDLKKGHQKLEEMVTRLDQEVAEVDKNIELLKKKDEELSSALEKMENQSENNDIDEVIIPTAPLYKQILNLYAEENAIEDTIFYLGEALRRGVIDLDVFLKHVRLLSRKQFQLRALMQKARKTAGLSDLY

C=CC(C)N1C(=O)S/C(=C\c2ccc(N3CCOCC3)cc2C)C1=O (stereo not drawn)
inactive: Potency [1] | Potency [2] | Potency [4]
active: Potency [3] 84.9 µM

O=C(O)CN1C(=O)/C(=C\c2cccc(OCc3ccc(F)cc3)c2)SC1=S
inactive: Potency [1] | activation [2] 1.62% [at 17.1 µM, percent relative to cAMP agonist control] | Potency [3] | activation [4] 14.2% [at 30.8 µM]

COc1ccc2nc(N3CCCC3)c(C#N)cc2c1
inactive: Potency [5] | Potency [1] | activation [2] 3.12% [at 17.1 µM, percent relative to cAMP agonist control] | Potency [3] | activity change, negative = inhibition [6] -11.6% [at 30.8 µM]

CCC(C)Cn1c(O)cc2nn(-c3nc4ccccc4s3)c(=O)c-2c1C (stereo not drawn)
active: Potency [7] 75.7 µM
inactive: Potency [1] | activation [2] -0.693% [at 17.1 µM, percent relative to cAMP agonist control] | Potency [3] | activity change, negative = inhibition [6] -16.7% [at 30.8 µM]

CN1CCN(C2=CC3=CC(=C(C#N)C#N)CCC3CC2)CC1 (stereo not drawn)
active: Potency [1] 44.7 µM | Potency [2] 56.2 µM | Potency [3] 6.75 µM | Potency [4] 14.1 µM

CCN(Cc1ccccc1)S(=O)(=O)c1cc2c3c(c1)CCN3C(=O)CC2
inactive: Potency [1] | activation [2] 0.922% [at 17.1 µM, percent relative to cAMP agonist control] | Potency [3] | activation [4] -5.83% [at 30.8 µM]

Cc1cc(C)nc(SCC(=O)c2ccc(C)c(C)c2)n1
active: Potency [3] 13.5 µM
inactive: Potency [1] | Potency [2] | Potency [4]

CCCc1nc2ccc(C(=O)OC)cn2c1Cc1ccccc1C(F)(F)F
inactive: Potency [1] | Potency [2] | Potency [4]
active: Potency [3] 30.1 µM

CCCn1c(/C=C/c2ccco2)nc2ccccc21
inactive: Potency [1] | activation [2] -2.96% [at 17.1 µM, percent relative to cAMP agonist control] | Potency [3] | activation [4] 26.1% [at 30.8 µM]

CCCCC[C@H](C)N1C[C@@H](COCc2ccccc2)Oc2cc(N3CC[C@@H](O)C3)ccc2S1(=O)=O
inactive: Potency [1] | activation [2] 6.13% [at 17.1 µM, percent relative to cAMP agonist control] | Potency [3] | activation [4] 5.17% [at 30.8 µM]

CC(C)CCOP(=O)(c1ccc(N(C)C)cc1)C(O)c1c(Cl)cccc1Cl (stereo not drawn)
inactive: Potency [1] | activation [2] 13.3% [at 17.1 µM, percent relative to cAMP agonist control] | Potency [3] | activation [4] 2.73% [at 30.8 µM]

Cc1ccc(C)c(-c2ccc(=O)n(Cc3ccc(F)cc3Cl)n2)c1
inactive: Potency [1] | Potency [2] | Potency [3] | Potency [4]

CCCc1[nH]c2ccc(C(=O)OC)cc2c1CCC
active: Potency [3] 19 µM
inactive: Potency [1] | Potency [2] | Potency [4]

CCCCC[C@H](C)N1C[C@@H](COCc2ccccc2)Oc2cc(N3CC[C@H](O)C3)ccc2S1(=O)=O
active: Potency [3] 19 µM
inactive: Potency [1] | Potency [2] | Potency [4]

CC(C)(C)Cc1c(-c2ccco2)nc2ccc(Cl)cn12
inactive: Potency [1] | activation [2] 1.87% [at 17.1 µM, percent relative to cAMP agonist control] | Potency [3] | activation [4] 3.65% [at 30.8 µM]

CC1(C(=O)NS(=O)(=O)c2ccc3ccccc3c2)CCN1C(=O)Cc1ccc(-c2ccccc2)cc1 (stereo not drawn)
inactive: Potency [1] | activation [2] 1.72% [at 17.1 µM, percent relative to cAMP agonist control] | Potency [3] | activation [4] 21.8% [at 30.8 µM]

O=C(Nc1nc(-c2ccco2)c(-c2ccco2)s1)c1ccco1
inactive: Potency [1] | activation [2] 2.72% [at 17.1 µM, percent relative to cAMP agonist control] | Potency [3] | activity change, negative = inhibition [6] 0.168% [at 30.8 µM]
active: Potency [7] 26.9 µM

FC(F)(F)c1cccc(CN2CCC(c3cc(-c4cccs4)n[nH]3)CC2)c1
inactive: Potency [1] | Potency [2] | Potency [3] | Potency [4]

OC(c1ccccc1)(c1nc(-c2cccc(C(F)(F)F)c2)cs1)C(F)(F)F (stereo not drawn)
inactive: Potency [1] | Potency [2] | Potency [3] | Potency [4]

O=S(=O)(c1ccc2nc(-c3ccco3)c(-c3ccco3)nc2c1)N1CCOCC1
inactive: Potency [1] | activation [2] 6.85% [at 17.1 µM, percent relative to cAMP agonist control] | Potency [3] | activation [4] 21.3% [at 30.8 µM]

CNC(=O)c1ccc(Nc2nnc(-c3ccc(O)cc3)c3ccccc23)cc1
inactive: Potency [1] | Potency [2] | Potency [3] | Potency [4]

CC1(C)CC(CCN(Cc2ccccc2)C(=O)c2ccco2)(c2ccccc2)CCO1 (stereo not drawn)
inactive: Potency [1] | Potency [2] | Potency [3] | Potency [4]

CC(=O)N(CCC(c1ccco1)C(C)C)Cc1ccc(Cl)cc1 (stereo not drawn)
inactive: Potency [1] | Potency [2] | Potency [3] | Potency [4]

COc1ccccc1N(CC(=O)Nc1cc(C)on1)S(=O)(=O)c1ccc(Cl)cc1
inactive: Potency [1] | activation [2] 2.18% [at 17.1 µM, percent relative to cAMP agonist control] | Potency [3] | activation [4] 29.1% [at 30.8 µM]

CCOC(=O)c1c(C)[nH]c(C(=O)OCC(=O)Nc2sccc2C(N)=O)c1C
inactive: Potency [1] | Potency [2] | Potency [3] | Potency [4]

— PubChem BioAssay (NCATS)
